Data as given in PubChem BioAssay (NCI).
This is part of a sample that, as a whole, favours compounds with a hit. Of some 83,000 tested, about 20% had one in any assay.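 The test compound was applied at a single concentration to cells in 96-well plates for 48 hours, and percent growth was recorded.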 A number with no mark means an inactive call. Calls of active or inactive are those of the source. The calls were made as follows: active = growth percent below 10; inactive = the rest.

Key:
Assay in all cases: NCI-60 one-dose screen, 48 h (100 = growth as untreated, 0 = no growth, -100 = all killed)
Conditions in all cases: 10 µM unless noted
DU-145 prostate = system: DU-145 prostate
K-562 leukemia = system: K-562 leukemia
MALME-3M melanoma = system: MALME-3M melanoma
MDA-MB-231 breast = system: MDA-MB-231 breast
RXF 393 renal = system: RXF 393 renal
SF-268 CNS = system: SF-268 CNS
SF-295 CNS = system: SF-295 CNS
SF-539 CNS = system: SF-539 CNS
UACC-257 melanoma = system: UACC-257 melanoma
M14 melanoma = system: M14 melanoma
HCT-15 colon = system: HCT-15 colon
HT29 colon = system: HT29 colon
SNB-75 CNS = system: SNB-75 CNS
SNB-19 CNS = system: SNB-19 CNS
U251 CNS = system: U251 CNS
PC-3 prostate = system: PC-3 prostate
SK-MEL-5 melanoma = system: SK-MEL-5 melanoma
UACC-62 melanoma = system: UACC-62 melanoma
LOX IMVI melanoma = system: LOX IMVI melanoma
SK-MEL-28 melanoma = system: SK-MEL-28 melanoma

| SMILES | growth (DU-145 prostate) | growth (K-562 leukemia) | growth (MALME-3M melanoma) | growth (MDA-MB-231 breast) | growth (RXF 393 renal) | growth (SF-268 CNS) | growth (SF-295 CNS) | growth (SF-539 CNS) | growth (UACC-257 melanoma) | growth (M14 melanoma) | growth (HCT-15 colon) | growth (HT29 colon) | growth (SNB-75 CNS) | growth (SNB-19 CNS) | growth (U251 CNS) | growth (PC-3 prostate) | growth (SK-MEL-5 melanoma) | growth (UACC-62 melanoma) | growth (LOX IMVI melanoma) | growth (SK-MEL-28 melanoma) |
| --- | --- | --- | --- | --- | --- | --- | --- | --- | --- | --- | --- | --- | --- | --- | --- | --- | --- | --- | --- | --- |
| O=C(CCCCCCN1CC(=O)N2[C@@H](c3ccc(Cl)cc3)c3[nH]c4ccccc4c3C[C@H]2C1=O)NO | 73.4% | 29.7% | 37.2% | 50.9% | 72.7% | 91.2% | 80.6% | 63.5% | 79.7% | 59% | 101% | 76.6% | 27.1% | 67.1% | 71.1% | 43.5% | 61.8% | 34.5% | -63.6% (active) | 46.3% |
| CCCCCCCC/C=C\CCCCCCCCOc1ccccc1CC(=O)NCC[N+]1(C)CCCCC1 | 67.1% | 36.3% | 69.8% | 59.8% | 28.6% | 39.2% | 97.4% | 95.1% | 61.5% | 65.5% | 102% | 9.78% (active) | 49.3% | 52.6% | 39% | 3.49% (active) | 86.5% | 53.8% | 75.7% | 84.2% |
| C#CCOc1cccc(-c2ncc3cc(NC(=O)CCl)ccc3n2)c1 | -73.1% (active) | 2.16% (active) | -69% (active) | -10.3% (active) | -86.3% (active) | -41.8% (active) | 69.4% | -25.9% (active) | 62% | -45.9% (active) | -29.6% (active) | -67.6% (active) | 24.4% | 2.89% (active) | -95.7% (active) | 11.7% | -65.2% (active) | -6.06% (active) |  | 53.9% |
| CC[C@H](CC[C@@H](C)[C@H]1CC[C@H]2[C@@H]3CC[C@@H]4CC(=O)/C(=C\c5ccncc5)C[C@]4(C)[C@H]3CC[C@]12C)C(C)C | 109% | 97% | 100% | 104% | 109% | 107% | 99.2% | 103% | 106% | 104% | 102% | 103% | 99.4% | 99.2% | 96.3% | 92.6% | 100% | 94.5% | 95.7% | 107% |
| Nc1ccc([N+](=O)[O-])cc1N=C/C=C/c1ccccc1 | 77.4% | 29.5% | 138% | 47.6% | 85.1% | 51.4% | 109% | 79% | 86.5% | 68.4% | 42.9% | 28.6% | 86.6% | 72.2% | 56.9% | 72.4% | 56.5% | 63.2% | 49% | 94.8% |
| COc1ccc(OC)c(Nc2nnc(-c3ccc(Cl)cc3)o2)c1 | 70% | 83.5% | 66.9% | 85.6% | 90.4% | 55.4% | 29.2% | 50.7% | 104% | 93.1% | 96% | 48.9% | 59.4% | 58.4% | 2.55% (active) | 88.4% | 104% | 97.5% | 73.8% | 102% |
| CCn1cc(CNc2ccc(C(=O)Nc3cc4cc(OC)c(OC)cc4c(C)n3)cc2)c(C)n1 | 56.3% | 15.6% | 25.2% | 74.7% | 90.9% | 48.6% | 30.4% | 75.5% | 48.1% | 22.1% | 23.1% | 54.1% | 77.1% | 90% | 71% | 18.6% | 1.46% (active) | 6.57% (active) | 23.9% | 50.4% |
| c1ccc(CCc2ccccc2-c2cc(-c3ccccc3)on2)cc1 | 92% | 71.2% | 102% | 84.3% | 94.2% | 97.1% | 96.3% | 93.8% | 99.9% | 87.8% | 83.6% | 68.2% | 80.5% | 90.3% | 95.3% | 89.1% | 78.9% | 71.1% | 92.2% | 93.9% |
| CCCCCCC(=O)Nc1ncc(Cc2ccc(C)cc2)s1 | 42.2% | 24.2% | 58.6% | 59.9% | -7.29% (active) | 58.1% | 34.6% | 20.6% | 55.2% | 31.6% | 35.5% | 15.4% | -0.16% (active) | 44.2% | 39% | 41.7% | 36.9% | 31.1% | 44.1% | 66.5% |
| CCN1C(=O)N(CC)C2C1NN=c1s/c(=C\c3ccccc3Br)c(=O)n12 (stereo unspecified) | 10.5% | 13.1% | 42% | 13.9% | 50.7% | 43.9% | 9.97% (active) | -16% (active) | 56% | 8.22% (active) | 8.51% (active) | 4.72% (active) | 10.1% | 26.8% | 5.61% (active) | 23.2% | -17.6% (active) | 24.5% | 16.3% | 57.4% |
| Cn1c(/C=C/[N+](=O)[O-])cc2ccccc21 | -8.11% (active) | 7.24% (active) | 91.4% | 63% | -97.1% (active) | 93.4% | 40.4% | -53.4% (active) | -5.1% (active) | -70.1% (active) | -56.7% (active) | -53.2% (active) | 44.3% | 57.7% | -72.1% (active) | 7.59% (active) | 47.2% | 42.2% |  | 73.3% |
| CC(C)CCSc1nc(Nc2ccccc2)c(C#N)c(-c2ccccc2)n1 | 61.9% | 48.6% | 37.4% | 8.82% (active) | 23.1% | 60% | 32% | 18.4% | 88.2% | 71.4% | 55.3% | 50.7% | -10.1% (active) | 19.3% | 2.98% (active) | 68.8% | 95.2% | 89.9% |  | 82.1% |
| CCCCCCOC(=O)CC1=C(C)/C(=C/c2[nH]c(-c3ccc[nH]3)cc2OC)N=C1C | 5.68% (active) | -33.6% (active) | -74% (active) | -50.7% (active) | -56.1% (active) | -20.8% (active) | -60.4% (active) | -71.3% (active) | -63.9% (active) | -86.2% (active) | -34.9% (active) | 1.26% (active) | -5.75% (active) | 12.8% | -68.8% (active) | -23% (active) | -92.1% (active) | -64.5% (active) |  | -64.9% (active) |
